Legend:
Assay in all cases: log2 ratio of Biotin-Ahx-Ub-VS probe labelling (fragment/DMSO); higher = less target engagement (more negative = stronger competition), active = hit call of the paper (q ≤ 0.05, log2 ratio ≤ -1)
Settings in all cases: compound concentration: 200 uM; treatment time: 3 h
USP34 = USP34 (UniProt Q70CQ2)
Method in brief: (§1)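 Labelled DUBs from HEK293T lysate were NeutrAvidin-enriched, digested with LysC and trypsin, and run by diaPASEF LC-MS/MS. Before that, each 495 µg sample in Tris/CHAPS/IGEPAL buffer with protease inhibitors was treated in triplicate with fragment at 200 µM or vehicle for 3 h, then with Biotin-Ahx-Ub-VS at 0.5 µM final for 1 h. Values are average log2 ratios of fragment over vehicle by unpaired t-test, based on global-median-normalised Spectronaut label-free quantities from proteins with ≥2 unique peptides.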

USP36 = target: T1, USP36 (UniProt Q9P275)
T1 sequence (whole entry): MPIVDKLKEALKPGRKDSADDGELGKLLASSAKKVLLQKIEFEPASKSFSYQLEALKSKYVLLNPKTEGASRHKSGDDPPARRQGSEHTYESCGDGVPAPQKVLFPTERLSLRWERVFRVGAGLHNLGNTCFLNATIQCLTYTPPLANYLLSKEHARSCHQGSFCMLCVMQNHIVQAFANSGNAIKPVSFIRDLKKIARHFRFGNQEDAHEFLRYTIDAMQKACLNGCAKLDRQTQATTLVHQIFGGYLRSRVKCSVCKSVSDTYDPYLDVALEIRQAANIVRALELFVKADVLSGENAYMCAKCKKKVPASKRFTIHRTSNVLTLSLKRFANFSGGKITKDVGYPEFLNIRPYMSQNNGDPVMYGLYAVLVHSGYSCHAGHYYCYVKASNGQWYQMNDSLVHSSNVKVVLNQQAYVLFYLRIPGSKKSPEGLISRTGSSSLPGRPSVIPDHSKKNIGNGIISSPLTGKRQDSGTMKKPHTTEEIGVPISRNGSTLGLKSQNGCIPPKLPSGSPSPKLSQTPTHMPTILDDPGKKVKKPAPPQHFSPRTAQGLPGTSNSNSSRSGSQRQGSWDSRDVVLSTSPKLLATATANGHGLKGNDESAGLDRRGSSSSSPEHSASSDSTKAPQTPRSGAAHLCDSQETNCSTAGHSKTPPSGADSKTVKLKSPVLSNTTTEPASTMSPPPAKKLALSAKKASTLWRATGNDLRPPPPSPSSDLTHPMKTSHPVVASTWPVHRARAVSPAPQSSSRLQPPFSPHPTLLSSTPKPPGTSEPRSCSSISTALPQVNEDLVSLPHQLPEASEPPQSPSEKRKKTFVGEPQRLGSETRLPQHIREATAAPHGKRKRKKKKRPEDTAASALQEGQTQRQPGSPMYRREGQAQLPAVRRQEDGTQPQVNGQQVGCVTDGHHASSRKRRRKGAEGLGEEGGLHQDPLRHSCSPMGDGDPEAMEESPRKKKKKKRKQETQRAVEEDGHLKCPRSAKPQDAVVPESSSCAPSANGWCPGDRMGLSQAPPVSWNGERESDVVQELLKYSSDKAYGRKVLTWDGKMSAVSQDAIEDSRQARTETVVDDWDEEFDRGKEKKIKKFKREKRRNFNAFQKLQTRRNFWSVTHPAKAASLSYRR
Method in brief: as §1

USP38 = target: T2, USP38 (UniProt Q8NB14)
T2 sequence (whole entry): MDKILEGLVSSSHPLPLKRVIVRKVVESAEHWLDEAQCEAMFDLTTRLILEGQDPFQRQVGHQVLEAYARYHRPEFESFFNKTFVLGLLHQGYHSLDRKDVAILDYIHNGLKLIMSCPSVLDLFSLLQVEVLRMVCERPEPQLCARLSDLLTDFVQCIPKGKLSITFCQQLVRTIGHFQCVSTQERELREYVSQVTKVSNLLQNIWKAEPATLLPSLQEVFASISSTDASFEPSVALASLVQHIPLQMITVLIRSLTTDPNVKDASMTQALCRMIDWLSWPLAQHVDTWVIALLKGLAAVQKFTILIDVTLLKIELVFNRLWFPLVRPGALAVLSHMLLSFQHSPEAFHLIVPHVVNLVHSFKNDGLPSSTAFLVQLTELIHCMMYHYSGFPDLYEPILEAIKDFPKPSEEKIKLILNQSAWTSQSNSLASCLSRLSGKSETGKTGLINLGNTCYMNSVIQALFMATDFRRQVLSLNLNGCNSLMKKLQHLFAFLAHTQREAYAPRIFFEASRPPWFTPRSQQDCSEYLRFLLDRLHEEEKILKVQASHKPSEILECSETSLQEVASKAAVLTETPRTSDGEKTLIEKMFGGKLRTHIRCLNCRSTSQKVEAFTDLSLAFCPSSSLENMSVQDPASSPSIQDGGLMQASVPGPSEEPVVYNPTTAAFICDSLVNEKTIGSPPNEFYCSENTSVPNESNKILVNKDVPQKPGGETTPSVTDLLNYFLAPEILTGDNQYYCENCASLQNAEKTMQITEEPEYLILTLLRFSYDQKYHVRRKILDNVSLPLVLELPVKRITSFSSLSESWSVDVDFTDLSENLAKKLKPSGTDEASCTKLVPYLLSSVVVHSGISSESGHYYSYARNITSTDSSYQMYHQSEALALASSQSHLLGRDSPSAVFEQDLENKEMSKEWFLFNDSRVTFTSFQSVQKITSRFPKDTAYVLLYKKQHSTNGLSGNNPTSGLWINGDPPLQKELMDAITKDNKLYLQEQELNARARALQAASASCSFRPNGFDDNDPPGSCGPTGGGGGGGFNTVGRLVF
Method in brief: as §1

USP39 = target: T3, USP39 (UniProt Q53GS9)
T3 sequence (whole entry): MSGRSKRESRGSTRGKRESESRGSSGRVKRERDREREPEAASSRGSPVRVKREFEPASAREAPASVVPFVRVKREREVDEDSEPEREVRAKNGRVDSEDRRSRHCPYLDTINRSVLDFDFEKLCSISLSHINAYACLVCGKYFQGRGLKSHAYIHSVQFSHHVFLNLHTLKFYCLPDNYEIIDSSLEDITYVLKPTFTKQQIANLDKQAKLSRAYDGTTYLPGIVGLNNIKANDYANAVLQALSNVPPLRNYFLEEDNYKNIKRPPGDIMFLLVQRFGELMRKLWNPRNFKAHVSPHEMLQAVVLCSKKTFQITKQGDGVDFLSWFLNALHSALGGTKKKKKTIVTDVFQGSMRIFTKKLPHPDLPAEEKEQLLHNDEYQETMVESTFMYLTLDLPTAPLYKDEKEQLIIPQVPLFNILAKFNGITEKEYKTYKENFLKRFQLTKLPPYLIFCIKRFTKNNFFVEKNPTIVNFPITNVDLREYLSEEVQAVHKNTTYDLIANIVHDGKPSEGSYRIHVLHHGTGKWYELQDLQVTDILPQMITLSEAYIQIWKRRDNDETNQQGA
Method in brief: as §1

USP4 = target: T4, USP4 (UniProt Q13107)
T4 sequence (whole entry): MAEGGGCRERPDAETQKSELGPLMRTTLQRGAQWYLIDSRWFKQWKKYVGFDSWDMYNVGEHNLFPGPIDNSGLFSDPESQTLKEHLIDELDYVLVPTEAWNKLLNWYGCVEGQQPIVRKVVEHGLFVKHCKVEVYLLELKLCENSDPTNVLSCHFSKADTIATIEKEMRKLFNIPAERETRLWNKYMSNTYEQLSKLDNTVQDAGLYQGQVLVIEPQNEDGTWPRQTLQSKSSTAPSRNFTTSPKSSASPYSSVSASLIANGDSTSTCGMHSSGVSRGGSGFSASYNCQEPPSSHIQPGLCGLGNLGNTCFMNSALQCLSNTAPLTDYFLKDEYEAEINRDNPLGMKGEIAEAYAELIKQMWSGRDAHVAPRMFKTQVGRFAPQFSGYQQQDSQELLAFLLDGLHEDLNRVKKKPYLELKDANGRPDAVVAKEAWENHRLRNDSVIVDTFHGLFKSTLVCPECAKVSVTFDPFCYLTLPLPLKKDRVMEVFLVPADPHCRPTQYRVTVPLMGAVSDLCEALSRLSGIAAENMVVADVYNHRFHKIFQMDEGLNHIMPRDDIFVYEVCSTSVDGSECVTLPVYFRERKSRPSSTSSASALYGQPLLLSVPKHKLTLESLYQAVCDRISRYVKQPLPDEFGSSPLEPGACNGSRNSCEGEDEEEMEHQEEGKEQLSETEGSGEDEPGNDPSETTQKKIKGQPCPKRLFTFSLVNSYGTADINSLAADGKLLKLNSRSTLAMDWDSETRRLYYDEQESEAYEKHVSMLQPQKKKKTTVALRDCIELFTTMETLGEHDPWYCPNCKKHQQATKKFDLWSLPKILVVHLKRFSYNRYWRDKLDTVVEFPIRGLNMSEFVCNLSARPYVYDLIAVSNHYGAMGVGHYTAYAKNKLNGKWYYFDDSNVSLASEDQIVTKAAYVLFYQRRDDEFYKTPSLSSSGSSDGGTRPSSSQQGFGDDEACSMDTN
Method in brief: as §1

Measured: log2 ratio of Biotin-Ahx-Ub-VS probe labelling

USP34, sequence (Q70CQ2 whole entry, the tested form may be a part): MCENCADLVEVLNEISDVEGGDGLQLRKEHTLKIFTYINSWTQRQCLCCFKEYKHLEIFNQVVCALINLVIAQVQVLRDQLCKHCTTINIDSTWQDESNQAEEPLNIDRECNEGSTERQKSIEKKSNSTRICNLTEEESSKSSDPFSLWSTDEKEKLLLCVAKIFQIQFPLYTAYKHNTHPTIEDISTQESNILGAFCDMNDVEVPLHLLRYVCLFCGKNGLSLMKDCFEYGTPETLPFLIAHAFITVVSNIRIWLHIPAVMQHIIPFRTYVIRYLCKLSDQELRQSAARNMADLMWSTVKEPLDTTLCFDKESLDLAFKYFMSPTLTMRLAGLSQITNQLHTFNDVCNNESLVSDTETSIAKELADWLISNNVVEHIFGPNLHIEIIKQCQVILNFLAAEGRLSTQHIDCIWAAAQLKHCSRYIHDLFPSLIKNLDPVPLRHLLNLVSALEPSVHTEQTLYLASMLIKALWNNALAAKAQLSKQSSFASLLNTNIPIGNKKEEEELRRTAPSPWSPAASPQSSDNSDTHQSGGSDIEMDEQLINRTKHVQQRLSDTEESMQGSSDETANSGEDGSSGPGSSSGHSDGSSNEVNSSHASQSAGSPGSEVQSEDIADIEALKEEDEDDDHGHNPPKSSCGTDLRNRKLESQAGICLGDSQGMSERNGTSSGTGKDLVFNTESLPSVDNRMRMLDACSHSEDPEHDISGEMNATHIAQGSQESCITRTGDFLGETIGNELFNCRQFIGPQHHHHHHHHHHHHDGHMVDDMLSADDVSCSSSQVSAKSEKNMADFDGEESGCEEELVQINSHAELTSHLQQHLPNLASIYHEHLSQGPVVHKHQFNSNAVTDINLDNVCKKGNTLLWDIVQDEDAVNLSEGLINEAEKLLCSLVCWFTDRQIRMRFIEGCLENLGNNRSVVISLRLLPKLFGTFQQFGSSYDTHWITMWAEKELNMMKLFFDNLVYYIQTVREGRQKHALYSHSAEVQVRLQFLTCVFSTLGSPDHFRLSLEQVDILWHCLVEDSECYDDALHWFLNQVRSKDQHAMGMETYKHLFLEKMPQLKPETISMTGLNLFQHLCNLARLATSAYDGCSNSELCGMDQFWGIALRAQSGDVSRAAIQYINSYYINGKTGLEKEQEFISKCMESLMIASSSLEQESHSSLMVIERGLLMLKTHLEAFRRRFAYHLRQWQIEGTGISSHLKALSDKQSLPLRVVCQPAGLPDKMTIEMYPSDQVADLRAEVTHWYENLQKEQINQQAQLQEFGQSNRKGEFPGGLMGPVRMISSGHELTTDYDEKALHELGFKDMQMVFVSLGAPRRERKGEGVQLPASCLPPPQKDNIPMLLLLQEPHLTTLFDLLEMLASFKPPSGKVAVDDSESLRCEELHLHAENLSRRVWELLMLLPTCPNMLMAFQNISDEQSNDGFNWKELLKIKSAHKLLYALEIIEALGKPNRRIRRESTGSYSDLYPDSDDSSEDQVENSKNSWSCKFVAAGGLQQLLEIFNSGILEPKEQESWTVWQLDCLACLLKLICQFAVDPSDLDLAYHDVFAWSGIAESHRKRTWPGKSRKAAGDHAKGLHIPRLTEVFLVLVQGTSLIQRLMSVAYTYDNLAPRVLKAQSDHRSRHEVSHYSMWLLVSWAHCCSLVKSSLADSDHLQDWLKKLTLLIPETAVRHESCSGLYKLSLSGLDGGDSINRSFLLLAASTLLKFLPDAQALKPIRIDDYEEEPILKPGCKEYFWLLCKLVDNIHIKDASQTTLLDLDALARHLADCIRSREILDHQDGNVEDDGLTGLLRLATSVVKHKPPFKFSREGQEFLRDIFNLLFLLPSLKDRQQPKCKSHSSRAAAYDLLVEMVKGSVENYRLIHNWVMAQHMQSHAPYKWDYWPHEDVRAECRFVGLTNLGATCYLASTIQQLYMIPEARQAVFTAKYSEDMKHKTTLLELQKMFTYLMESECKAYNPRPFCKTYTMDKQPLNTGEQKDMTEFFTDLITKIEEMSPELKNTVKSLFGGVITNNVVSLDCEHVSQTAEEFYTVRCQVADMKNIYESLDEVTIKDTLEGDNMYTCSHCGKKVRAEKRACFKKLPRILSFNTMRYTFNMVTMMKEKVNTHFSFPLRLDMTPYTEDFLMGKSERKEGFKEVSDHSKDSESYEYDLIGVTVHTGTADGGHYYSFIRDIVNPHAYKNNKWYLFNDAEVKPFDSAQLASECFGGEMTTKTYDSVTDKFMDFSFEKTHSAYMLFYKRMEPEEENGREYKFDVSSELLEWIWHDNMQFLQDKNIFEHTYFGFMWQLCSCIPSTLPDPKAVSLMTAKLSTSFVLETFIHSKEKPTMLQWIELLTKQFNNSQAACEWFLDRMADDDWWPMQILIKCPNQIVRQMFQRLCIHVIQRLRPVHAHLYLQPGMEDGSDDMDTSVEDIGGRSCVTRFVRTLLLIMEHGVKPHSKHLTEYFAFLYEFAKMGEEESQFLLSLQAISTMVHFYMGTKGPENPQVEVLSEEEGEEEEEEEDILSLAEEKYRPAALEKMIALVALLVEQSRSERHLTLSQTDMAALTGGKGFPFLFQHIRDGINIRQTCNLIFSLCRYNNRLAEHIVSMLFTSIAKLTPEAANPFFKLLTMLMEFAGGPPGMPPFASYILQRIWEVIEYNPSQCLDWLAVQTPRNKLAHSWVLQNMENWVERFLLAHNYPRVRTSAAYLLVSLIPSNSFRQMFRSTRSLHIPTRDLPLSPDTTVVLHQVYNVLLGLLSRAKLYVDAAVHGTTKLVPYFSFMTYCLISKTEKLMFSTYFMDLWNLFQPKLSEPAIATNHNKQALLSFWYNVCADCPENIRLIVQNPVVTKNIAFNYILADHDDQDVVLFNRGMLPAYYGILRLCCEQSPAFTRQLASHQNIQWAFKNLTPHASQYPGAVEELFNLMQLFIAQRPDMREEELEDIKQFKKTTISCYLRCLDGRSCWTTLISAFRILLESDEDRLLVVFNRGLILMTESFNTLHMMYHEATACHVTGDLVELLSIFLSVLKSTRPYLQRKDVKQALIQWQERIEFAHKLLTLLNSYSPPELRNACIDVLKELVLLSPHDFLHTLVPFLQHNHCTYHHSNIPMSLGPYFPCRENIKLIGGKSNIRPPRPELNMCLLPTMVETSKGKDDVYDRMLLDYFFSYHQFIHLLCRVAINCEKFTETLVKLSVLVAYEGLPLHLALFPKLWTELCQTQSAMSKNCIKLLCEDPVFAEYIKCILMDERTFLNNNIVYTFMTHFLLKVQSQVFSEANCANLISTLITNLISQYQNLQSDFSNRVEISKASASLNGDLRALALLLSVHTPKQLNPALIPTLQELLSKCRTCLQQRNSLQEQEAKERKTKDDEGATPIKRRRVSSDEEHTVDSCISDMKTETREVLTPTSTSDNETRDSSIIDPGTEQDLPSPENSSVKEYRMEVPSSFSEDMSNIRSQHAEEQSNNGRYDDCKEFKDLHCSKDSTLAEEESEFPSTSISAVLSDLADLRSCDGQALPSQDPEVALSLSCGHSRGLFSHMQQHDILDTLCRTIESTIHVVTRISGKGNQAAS

Cc1cccnc1NC(=O)C1CCN(C(=O)CCl)CC1.Cl
inactive: USP34 -0.124 | USP36 -0.102 | USP38 -0.157 | USP39 0.0484 | USP4 0.0404

Reference: the supplement of paper PMC11732987, “Enantioselective OTUD7B fragment discovery through chemoproteomics screening and high-throughput optimisation” (Communications Chemistry, 2025)
